CYP2C19 act: increases human CYP2C19 enzyme activity | P33261 | recombinant CYP2C19, luciferin-H EGE luminescence; stronger effect = higher value; 0 = fully inhibited enzyme, 1 = untreated enzyme | activation factor at 5 µM | 96,000 tested, under 10 active | AID 1025;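 active = activation factor of at least 2 at 5 µM in the primary screen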;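 also: 0 = wells with 2.5 mM tranylcypromine and 1 = vehicle-only wells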
Target sequence (P33261 whole entry, looked up): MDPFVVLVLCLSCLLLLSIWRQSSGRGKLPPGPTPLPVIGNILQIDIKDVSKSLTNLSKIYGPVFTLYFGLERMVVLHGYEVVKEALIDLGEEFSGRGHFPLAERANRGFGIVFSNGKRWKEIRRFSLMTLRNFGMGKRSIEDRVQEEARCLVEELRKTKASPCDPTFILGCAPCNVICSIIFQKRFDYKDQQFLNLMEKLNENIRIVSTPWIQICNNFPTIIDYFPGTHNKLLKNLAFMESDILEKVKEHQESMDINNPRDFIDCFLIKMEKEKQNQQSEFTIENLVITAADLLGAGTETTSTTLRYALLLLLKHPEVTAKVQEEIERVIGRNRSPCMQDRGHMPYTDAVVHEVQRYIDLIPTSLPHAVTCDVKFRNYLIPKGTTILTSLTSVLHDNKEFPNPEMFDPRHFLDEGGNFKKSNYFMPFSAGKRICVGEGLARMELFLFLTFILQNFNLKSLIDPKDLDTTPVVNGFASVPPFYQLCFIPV
CYP2C9 inhib: inhibitors of human CYP2C9. CYP2C9 Supersomes, luciferin-H conversion, luminescence. inhibition, % at 5 µM. actives 20% (n = 96,000). AID 777;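 active = blocking of liver enzyme CYP2C9 beyond about 50% at 5 µM, limit read from the data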
PostGolgi ctrl: inhibits growth of the yeast control strain; efflux-deficient yeast background strain, growth absorbance A615, 16 h; inhibition, % at 10 µM; actives 5% (n = 98,000); AID 738
PostGolgi yeast: growth inhibition of a yeast mutant, post-Golgi transport screen | post-Golgi transport phenotypic cell assay | inhibition, % at 10 µM | actives 0.9% (n = 98,000) | AID 739;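 also: yeast cells grown in 1536-well plates; yeast grown about 18 h at 30C before absorbance read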
CYP2C19 inh: inhibitors of human CYP2C19; inhibition, % at 5 µM; actives 21% (n = 96,000); AID 778; CYP2C19 Supersomes, luciferin-H EGE luminescence, 30 min;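 active = CYP2C19 inhibition above a set limit at 5 µM in the primary screen, cut at about 50% in these data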;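 also: plate controls were negative control wells for no effect and 2.5 mM tranylcypromine positive control for full effect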
CYP2C9 act: increases human cytochrome P450 2C9 activity | P11712 | recombinant CYP2C9, luciferin-H conversion, luminescence; stronger effect = higher value; factor 1 = untreated enzyme, 0 = blocked | activation factor at 5 µM | actives 1.4% (n = 96,000);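 active = activation factor of 2 or more for CYP2C9 at a 5 µM dose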;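 also: 0 = sulfaphenazole-blocked wells and 1 = vehicle-only wells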
* marks the source's active call; other numbers are inactive results. Sampled rows, rich in hits. Any-hit rate of the full collection: about 32%. Rule as the data show it, unless noted: active = inhibition above about 30%; inactive = the rest.

For Cc1ccc(-n2nc(C)c3c2OC(N)=C(C#N)C3c2ccco2)cc1 (configuration not stated) the results were CYP2C19 act 0.8, CYP2C9 inhib 37, PostGolgi ctrl 25, PostGolgi yeast -2, CYP2C19 inh 18 and CYP2C9 act 0.6.
Screening O=C(CSc1nc2ccccc2s1)c1cc2ccccc2o1 returned CYP2C19 act 0.9, CYP2C9 inhib -26, PostGolgi ctrl 7, PostGolgi yeast 15, CYP2C19 inh 12 and CYP2C9 act 1.3.
Screening COCCNC(=O)COc1ccc(C)cc1C returned CYP2C19 act 0.3, CYP2C9 inhib 9, PostGolgi ctrl -2, PostGolgi yeast 17, CYP2C19 inh 67* and CYP2C9 act 0.9.
Screening CCOC(=O)C1CCN(C(=O)CN(c2ccc(OC)cc2)S(=O)(=O)c2c(C)nn(C)c2C)CC1 returned CYP2C19 act 0.7, CYP2C9 inhib 49, PostGolgi ctrl -6, PostGolgi yeast -3, CYP2C19 inh 31 and CYP2C9 act 0.5.
COc1ccc(NC(=O)N2CCCC2C(=O)Nc2ccccc2)cc1 (configuration not stated) was read as CYP2C19 act 0.9, CYP2C9 inhib 10, PostGolgi ctrl 14, PostGolgi yeast 8, CYP2C19 inh 8 and CYP2C9 act 0.9.
O=C(CSc1ncc(C(F)(F)F)cc1Cl)N1CCN(S(=O)(=O)c2ccc(Cl)cc2)CC1 was read as CYP2C19 act 0.2, CYP2C9 inhib -57, PostGolgi ctrl 16, PostGolgi yeast -9, CYP2C19 inh 79* and CYP2C9 act 1.6.
For CC(=NCCCn1ccnc1)c1c(O)n(Cc2ccccc2)c(=O)[nH]c1=O the results were CYP2C19 act 0.6, CYP2C9 inhib 78*, PostGolgi ctrl 9, PostGolgi yeast 10, CYP2C19 inh 44 and CYP2C9 act 0.2.
Screening Cn1c(-c2ccccc2)cnc1SCC(=O)NCc1ccco1 returned CYP2C19 act 0.7, CYP2C9 inhib 29, PostGolgi ctrl 1, PostGolgi yeast -3, CYP2C19 inh 26 and CYP2C9 act 0.7.
`Cc1ccc(C)c(NC(=O)c2ccc[n+](Cc3ccc([N+](=O)[O-])cc3)c2)c1` gave CYP2C19 act 1.1, CYP2C9 inhib -6, PostGolgi ctrl 10, PostGolgi yeast -7, CYP2C19 inh -14 and CYP2C9 act 1.1.
`CCOc1ccccc1NS(=O)(=O)c1ccc(OC)c(OC)c1` gave PostGolgi ctrl 6 and PostGolgi yeast 7.
For O=C(O)c1cc(NCc2ccccc2)ccc1N1CCOCC1 the results were CYP2C19 act 0.8, CYP2C9 inhib -41, PostGolgi ctrl 12, PostGolgi yeast 5, CYP2C19 inh 15 and CYP2C9 act 1.4.
C/C(N)=C(/C#N)C(=O)COC(=O)c1ccncc1 was read as CYP2C19 act 0.4, CYP2C9 inhib 42, PostGolgi ctrl 1, PostGolgi yeast -1, CYP2C19 inh 65* and CYP2C9 act 0.6.
`COc1ccc(Cc2nnc(SCc3c(C)noc3C)n2C2CCCCC2)cc1OC` gave CYP2C19 act 0.8, CYP2C9 inhib -4, PostGolgi ctrl 2, PostGolgi yeast -3, CYP2C19 inh 17 and CYP2C9 act 1.
For CCCOc1ccccc1NC(=O)c1c(-c2ccccc2)noc1C the results were CYP2C19 act 1, CYP2C9 inhib -15, PostGolgi ctrl 15, PostGolgi yeast 6, CYP2C19 inh 4 and CYP2C9 act 1.1.
`Cc1ccccc1Cn1nc(C)c(NC(=O)c2sc3ccccc3c2Cl)c1C` gave CYP2C19 act 0.8, CYP2C9 inhib 16, PostGolgi ctrl 33*, PostGolgi yeast 2, CYP2C19 inh 19 and CYP2C9 act 0.8.
Screening O=C(N/N=C/c1c[nH]c2ccccc12)c1ccn(Cc2ccc(Cl)cc2Cl)n1 returned CYP2C19 act 0.4, CYP2C9 inhib 70*, PostGolgi ctrl 10, PostGolgi yeast 6, CYP2C19 inh 57* and CYP2C9 act 0.3.
CC(C)(C)Cc1nc(-c2ccc(Cl)cc2)no1 was read as CYP2C19 act 1.1, CYP2C9 inhib -11, PostGolgi ctrl 11, PostGolgi yeast -7, CYP2C19 inh -11 and CYP2C9 act 1.1.
For COc1ccc(/C=N/n2c(-c3cccs3)n[nH]c2=S)cc1 the results were CYP2C19 act 1, CYP2C9 inhib 32, PostGolgi ctrl 40*, PostGolgi yeast 2, CYP2C19 inh -5 and CYP2C9 act 0.7.
COc1ccc(-c2nnc(SCc3cc(C)ccc3C)n2N)cc1 was read as CYP2C19 act 0.4, CYP2C9 inhib -16, PostGolgi ctrl 4, PostGolgi yeast -3, CYP2C19 inh 62* and CYP2C9 act 1.2.
For Cn1c(SCC(=O)N2CCN(c3cccc(Cl)c3)CC2)nnc1-c1ccncc1 the results were CYP2C19 act 1, CYP2C9 inhib -1, PostGolgi ctrl 1, PostGolgi yeast -1, CYP2C19 inh -2 and CYP2C9 act 1.
COc1cccc(Cn2nnc(C(=O)NCc3ccc(F)cc3)c2N)c1 was read as CYP2C19 act 1.1, CYP2C9 inhib -1, PostGolgi ctrl 9, PostGolgi yeast -7, CYP2C19 inh -9 and CYP2C9 act 1.
For Cc1c(S(=O)(=O)N2CCN(C(c3ccccc3)c3ccccc3)CC2)c(=O)n(C)c(=O)n1C the results were CYP2C19 act 1.1, CYP2C9 inhib 16, PostGolgi ctrl 27, PostGolgi yeast 1, CYP2C19 inh -13 and CYP2C9 act 0.8.
`COCCNC(=O)c1ccccc1NC(=O)CN(c1ccc2c(c1)OCO2)S(C)(=O)=O` gave CYP2C19 act 0.1, CYP2C9 inhib 92*, PostGolgi ctrl 6, PostGolgi yeast 7, CYP2C19 inh 86* and CYP2C9 act 0.1.
Cc1cc(NC(=O)CSc2nccn2-c2ccc(Cl)cc2)no1 was read as CYP2C19 act 0.2, CYP2C9 inhib 54*, PostGolgi ctrl 9, PostGolgi yeast 3, CYP2C19 inh 81* and CYP2C9 act 0.5.
For COc1ccc(NC(=O)Nc2nnc(-c3ccccc3SCc3ccccc3)s2)cc1 the results were CYP2C19 act 0.9, CYP2C9 inhib 12, PostGolgi ctrl 9, PostGolgi yeast -6, CYP2C19 inh 5 and CYP2C9 act 0.9.
Screening COc1ccc(C(=O)N2CCC(n3c(C)nc4cc(F)ccc43)CC2)cc1OC returned CYP2C19 act 0.9, CYP2C9 inhib 38, PostGolgi ctrl 6, PostGolgi yeast 2, CYP2C19 inh 9 and CYP2C9 act 0.6.
Screening Cc1ccc(C)c(NS(=O)(=O)c2cc(C(=O)NCCSC3CCCCC3)ccc2C)c1 returned CYP2C19 act 0.4, CYP2C9 inhib 79*, PostGolgi ctrl 41*, PostGolgi yeast -3, CYP2C19 inh 59* and CYP2C9 act 0.2.
CCC(=O)N1CCN=C1SCc1ccccc1Cl was read as CYP2C19 act 0.3, CYP2C9 inhib -48, PostGolgi ctrl -8, PostGolgi yeast -3, CYP2C19 inh 70* and CYP2C9 act 1.5.
